Compounds without any hit were thinned out: in the full panel of roughly 79,000, 15% have a hit. Activity calls are given as the source filed them. No stated cut-off is given here; in the data, active means growth inhibition above about 70%; inactive means the rest.
Columns and labels:
[1] = NCI Yeast Anticancer Drug Screen. Data for the rad52 strain (AID 147);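 further: 0% = growth of vehicle-treated control cultures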; details: S. cerevisiae rad52 mutant growth inhibition, active compounds read high
Summary of the method: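 DNA repair-defective yeast; compound exposure; growth scored against vehicle controls.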

[2] = NCI Yeast Anticancer Drug Screen. Data for the wt1 strain (AID 149);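 further: 0% = growth of vehicle-treated wt1 cultures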; details: S. cerevisiae wt1 strain (SPY 50644) growth inhibition, active compounds read high
Summary of the method: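 Vehicle-normalised growth inhibition; strain wt1; compound exposure.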

[3] = NCI Yeast Anticancer Drug Screen. Data for the rad50EPP+ strain (AID 151);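 further: 0% = growth of vehicle-treated control cultures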; details: S. cerevisiae rad50 mutant strain, active compounds read high
Summary of the method: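 rad50EPP+ yeast treated with test compounds. Readout: growth vs vehicle control.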

[4] = NCI Yeast Anticancer Drug Screen. Data for the mgt1 strain (AID 153); details: S. cerevisiae mgt1 mutant growth inhibition, active compounds read high
Summary of the method: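 Growth inhibition relative to vehicle controls was scored for the mgt1 yeast strain after compound exposure.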

[5] = NCI Yeast Anticancer Drug Screen. Data for the rad50 strain (AID 155);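 further: 0% = growth of vehicle-only cultures of the same strain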; details: S. cerevisiae rad50 strain growth inhibition, active compounds read high
Summary of the method: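 A DNA repair-deficient yeast mutant serves as the test organism; compound-induced growth inhibition is calculated against vehicle-treated cells.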

[6] = NCI Yeast Anticancer Drug Screen. Data for the mec2-1 strain (AID 157); details: S. cerevisiae mec2-1 strain, active compounds read high
Summary of the method: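 Growth inhibition is read against vehicle-treated controls after compound exposure of the mec2-1 yeast strain, which is defective in DNA damage repair or cell cycle control.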

[7] = NCI Yeast Anticancer Drug Screen. Data for the rad14 strain (AID 159);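 further: 0% = growth of vehicle-treated control cultures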; details: S. cerevisiae rad14 strain growth inhibition, active compounds read high
Summary of the method: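 Vehicle-treated cultures served as the baseline for growth inhibition of a DNA repair-mutant yeast strain exposed to each compound.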

[8] = NCI Yeast Anticancer Drug Screen. Data for the sgs1 mgt1 strain (AID 161);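 further: 0% = growth of cultures given vehicle only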; details: S. cerevisiae sgs1 mgt1 strain, active compounds read high
Summary of the method: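 Yeast cells carrying a defined DNA-repair defect were exposed to test compounds. Growth inhibition was measured relative to vehicle-treated controls.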

[9] = NCI Yeast Anticancer Drug Screen. Data for the CLN2oe strain (AID 163);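 further: 0% = growth of vehicle-only control cultures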; details: S. cerevisiae CLN2oe strain, active compounds read high
Summary of the method: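 Compound-treated yeast; growth vs vehicle ctrl = % inhibition. Genetically altered strain (cell-cycle control).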

[10] = NCI Yeast Anticancer Drug Screen. Data for the cln2 rad14 strain (AID 165);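 further: 0% = growth equal to vehicle treated cultures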; details: S. cerevisiae cln2 rad14 strain, active compounds read high
Summary of the method: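 Growth inhibition, relative to vehicle-treated controls, is the read-out. The test organism is a yeast strain with defined genetic alterations, cln2 rad14.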

[11] = NCI Yeast Anticancer Drug Screen. Data for the bub3 strain (AID 167); details: S. cerevisiae bub3 mutant strain, active compounds read high
Summary of the method: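 Inhibition values come from growth of compound-treated mutant yeast normalised to vehicle-treated controls.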

[12] = NCI Yeast Anticancer Drug Screen. Data for the wt2 strain (AID 169);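 further: 0% = growth of vehicle-treated yeast cultures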; details: S. cerevisiae wt2 strain growth inhibition, active compounds read high
Summary of the method: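 Compound exposure of yeast; growth compared with vehicle controls; inhibition reported.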

[13] = NCI Yeast Anticancer Drug Screen. Data for the sgs1 strain (AID 173);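 further: 0% = growth of vehicle-only control cultures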; details: S. cerevisiae sgs1 mutant, active compounds read high
Summary of the method: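 Compounds applied to genetically altered yeast; growth compared with vehicle-treated cultures to give % inhibition.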

[14] = NCI Yeast Anticancer Drug Screen. Data for the mlh1 rad18 strain (AID 175); details: S. cerevisiae mlh1 rad18 strain growth inhibition, active compounds read high
Summary of the method: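 Cells of a genetically altered yeast strain, deficient in DNA damage repair, were treated with compound. Their growth was then compared with that of vehicle-treated cultures to give inhibition.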

[15] = NCI Yeast Anticancer Drug Screen. Data for the rad18 strain (AID 177); details: S. cerevisiae rad18 mutant growth inhibition, active compounds read high
Summary of the method: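 Compounds are applied to a repair-deficient yeast strain, and growth is compared with that of vehicle-treated cultures to give percent inhibition.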

[16] = NCI Yeast Anticancer Drug Screen. Data for the mlh1 strain (AID 171);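 further: 0% = growth of vehicle-treated control cultures of the same strain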; details: S. cerevisiae mlh1 strain growth inhibition, active compounds read high
Summary of the method: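 Compounds are applied to a genetically altered yeast strain, and its growth is compared with that of vehicle-treated cultures to give percent inhibition.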

[17] = at 5.0 µM (retest, dose inferred, filed as 0.5)
[18] = at 50.0 µM (retest, dose inferred, filed as 5.0)

Measured: growth inhibition

c1ccc2c(c1)Oc1cccc3cccc-2c13
inactive: [1]; at 1.2 µM 5% | [1]; at 3.7 µM 3% | [1]; at 11.0 µM 5% | [1]; at 33.0 µM 38% | [1]; at 100.0 µM 58% | [2]; at 1.2 µM -11% | [2]; at 3.7 µM 1% | [2]; at 11.0 µM -8% | [2]; at 33.0 µM 3% | [2]; at 100.0 µM 10% | [3]; at 1.2 µM 11% | [3]; at 3.7 µM 8% | [3]; at 11.0 µM 34% | [3]; at 33.0 µM 43% | [3]; at 100.0 µM 63% | [4]; at 1.2 µM -1% | [4]; at 3.7 µM -8% | [4]; at 11.0 µM 1% | [4]; at 33.0 µM 16% | [4]; at 100.0 µM 27% | [5]; at 1.2 µM -2% | [5]; at 3.7 µM 8% | [5]; at 11.0 µM 5% | [5]; at 33.0 µM 23% | [5]; at 50.0 µM 67.2% | [5]; at 100.0 µM 62% | [6]; at 1.2 µM -6% | [6]; at 3.7 µM 4% | [6]; at 11.0 µM -3% | [6]; at 33.0 µM 2% | [6]; at 50.0 µM 17.6% | [6]; at 100.0 µM 20% | [7]; at 1.2 µM 0% | [7]; at 3.7 µM 6% | [7]; at 11.0 µM 21% | [7]; at 33.0 µM 36% | [7]; at 100.0 µM 39% | [8]; [17] 0% | [8]; [18] 43% | [8]; at 50.0 µM 47.6% | [9]; at 1.2 µM 18% | [9]; at 3.7 µM 16% | [9]; at 11.0 µM 8% | [9]; at 33.0 µM 14% | [9]; at 100.0 µM 18% | [10]; [17] 34% | [10]; [18] 20% | [10]; at 50.0 µM 25.4% | [11]; at 1.2 µM 6% | [11]; at 3.7 µM -6% | [11]; [17] -5% | [11]; at 11.0 µM -3% | [11]; at 33.0 µM 17% | [11]; [18] 55% | [11]; at 50.0 µM 56.4% | [11]; at 100.0 µM 36% | [12]; at 1.2 µM 2% | [12]; at 3.7 µM 0% | [12]; at 11.0 µM 1% | [12]; at 33.0 µM 15% | [12]; at 100.0 µM 36% | [13]; at 1.2 µM 11% | [13]; at 3.7 µM 13% | [13]; at 11.0 µM 13% | [13]; at 33.0 µM 39% | [13]; at 100.0 µM 60% | [14]; at 50.0 µM 42.7% | [15]; at 1.2 µM 22% | [15]; at 3.7 µM 26% | [15]; at 11.0 µM 25% | [15]; at 33.0 µM 56%
active: [5]; [17] 95% | [5]; [18] 98% | [6]; [17] 99% | [6]; [18] 99% | [14]; [17] 100% | [14]; [18] 99% | [15]; at 100.0 µM 71%

[O-][n+]1c2ccc(O)cc2nc2ccc(Br)cc21
inactive: [1]; at 1.2 µM 1% | [1]; at 3.7 µM 16% | [1]; at 11.0 µM 42% | [2]; at 1.2 µM 1% | [2]; at 3.7 µM 14% | [2]; at 11.0 µM 22% | [2]; at 33.0 µM 45% | [2]; at 100.0 µM 67% | [3]; at 1.2 µM 6% | [3]; at 3.7 µM 20% | [3]; at 11.0 µM 55% | [4]; at 1.2 µM 4% | [4]; at 3.7 µM 21% | [4]; at 11.0 µM 46% | [5]; at 1.2 µM 2% | [5]; at 3.7 µM 18% | [5]; [17] 36% | [5]; at 11.0 µM 56% | [6]; at 1.2 µM -1% | [6]; at 3.7 µM 12% | [6]; [17] 2% | [6]; at 11.0 µM 25% | [6]; at 33.0 µM 49% | [6]; at 100.0 µM 61% | [7]; at 1.2 µM 2% | [7]; at 3.7 µM 7% | [7]; at 11.0 µM 29% | [7]; at 33.0 µM 67% | [8]; [17] 30% | [8]; at 50.0 µM 65% | [9]; at 1.2 µM 14% | [9]; at 3.7 µM 21% | [9]; at 11.0 µM 40% | [9]; at 33.0 µM 54% | [9]; at 100.0 µM 64% | [10]; [17] 16% | [10]; at 50.0 µM 49% | [11]; at 1.2 µM 5% | [11]; at 3.7 µM 16% | [11]; [17] 32% | [11]; at 11.0 µM 41% | [12]; at 1.2 µM 3% | [12]; at 3.7 µM -40% | [12]; at 11.0 µM 25% | [12]; at 33.0 µM 60% | [16]; at 1.2 µM 2% | [16]; at 3.7 µM 15% | [16]; at 11.0 µM 29% | [14]; [17] 50%
active: [1]; at 33.0 µM 83% | [1]; at 100.0 µM 85% | [3]; at 33.0 µM 75% | [3]; at 100.0 µM 77% | [4]; at 33.0 µM 85% | [4]; at 100.0 µM 87% | [5]; at 33.0 µM 87% | [5]; [18] 96% | [5]; at 50.0 µM 88.5% | [5]; at 100.0 µM 87% | [6]; [18] 81% | [6]; at 50.0 µM 78.8% | [7]; at 100.0 µM 81% | [8]; [18] 86% | [10]; [18] 88% | [11]; at 33.0 µM 78% | [11]; [18] 74% | [11]; at 50.0 µM 84% | [11]; at 100.0 µM 70% | [12]; at 100.0 µM 80% | [16]; at 33.0 µM 75% | [16]; at 100.0 µM 84% | [14]; [18] 93% | [14]; at 50.0 µM 92.2%
